In PubChem BioAssay AID1508648 (National Center for Advancing Translational Sciences (NCATS), 2021) one finds Potency data, which are given here for 40 molecules.

Inconclusive results are not listed. Entries that show only a call come without a potency. The source made the active and inactive calls. Calls come from the whole dose curve; as a rule, active = well fitted cell-killing curve with a large enough effect; inconclusive = small, poorly fitted or top-dose-only effect, or effect the other way; inactive = flat fitted curve, though single readings scatter.

This experiment is described as follows: Cell viability assay in S16 Pmp22-HiBiT cells - Confirmatory screen. The note with it: S16 Schwann Pmp22-HiBiT viability, CellTiter-Glo, 24 h; series mostly up to 27.9 µM. An excerpt: Assay Provider: Jim Inglese Ph.D. National Center for Advancing Translational Science, National Institutes of Health, Rockville, MD CMT is a heterogeneous group of neurological disorders that affect approximately 1 in 2,500 people. In particular, the most common form of CMT, CMT1A is genetically linked to the duplication of the PMP22 gene which leads to Schwann cell overexpression, thus manifesting itself as a typical case of dose-sensitive diseases. To identify small molecule compounds that can mediate the expression of PMP22 we developed a phenotypic assay screening strategy by utilizing genome editing techniques to construct Schwann cell lines containing novel reporter technology to monitor the transcriptional or translational regulation of PMP22. For high sensitivity we use a bioluminescent reporter system embedded in the 3' UTR of the PMP22 gene (S16(c9) Pmp22-F2sN) to identify compounds that inhibit gene expression. […] We can further discriminate the effect of all transcriptionally active molecules on PMP22 translation or stability with an assay that incorporates a short NLuc peptide (HiBiT) at the C-terminus of expressed PMP22 (S16(f8) PMP22-HiBiT) allowing alpha complementation and luminescence detection of membrane-associated PMP22 protein. These assays were screened against the NCATS Sytravon Library Collection. Miniaturization of these assays to 1536-well plate format for quantitative high throughput screening (qHTS) yielded rich data sets immediately from the qHTS assay (S16(c9) Pmp22-F2sN), when compared with data from a cell viability assay (Cell TiterGlo) to identify compounds that decreased the output signals through cellular toxicity to streamline the selection process of actives for subsequent characterization using the HiBiT assay (S16(f8) PMP22-HiBiT).
Cell viability assay in S16 Pmp22-HiBiT cells PROTOCOL TABLE (format as described by Inglese J, Shamu CE and Guy RK. 2007) SEQUENCE No. (e.g., 1, 2, 3, etc.); PARAMETER (e.g., Cells, Incubation, Reagent, etc.); VALUE and DESCRIPTION. 1. Cells. Add 500-1,000 cells in 4 uL in growth media (DMEM High Glucose, No Phenol Red media + 10% heat-inactivated FBS + 1% Pen/Strep supplemented media) per well into Greiner 1536-well white/solid bottom high base, TC-treated plates. 2. Compounds. Library compounds and controls added at 23nL per well, transferred by Pin Tool. 3. Incubation. Incubate plates at 37C, 5% CO2, 95% RH for 24 h. 4. Reagent. Add 3uL CellTiter-Glo per well of Greiner 1536-well plates. 5. Incubation. Incubate plates at room temperature for 15 min., protect from light. 6. Detector. Luminescence measured using CCD-based camera (Viewlux). NOTES (numbers refer to Sequence numbers above; values are from representative experiments) 6. Luminescence Read: Clear filter; Exposure = 1 sec, Gain = High, Speed = Slow, Binning = 2X REFERENCES: 1. Inglese J, Shamu CE and Guy RK, Reporting data from high throughput screening of small molecule libraries, Nature Chemical Biology, 2007, 3(8): 438-441. doi.org/10.1038/nchembio0807-438 2. Yasgar A, Shinn P, Jadhav A, Auld DS, Michael S, Zheng W, Austin CP, Inglese J and Simeonov A, Compound Management for Quantitative High-Throughput Screening. J. Assoc. Lab. Auto., 2008, 13: 79-89. doi: 10.1016/j.jala.2007.12.004
(The HiBiT peptide binds its large partner to form an active luciferase.)
As to `COc1ccccc1Nc1c2c(nc3ccc(NC(=O)/C=C/c4cccc(OC)c4OC)cc13)CCCC2`, the Potency was 5.13 µM (active).
With `Cc1ccccc1S(=O)(=O)Cc1ccc(C(=O)N2CCN(c3cccc(Cl)c3)CC2)o1` the entry was “inactive”; with `O=C(Cn1c(-c2cccs2)cc2cc(F)ccc21)NCCCN1CCN(c2ccccc2F)CC1`, “inactive”; with `CCOc1ccc(C(=O)c2cnc3ccc(Cl)cc3c2S(=O)(=O)c2ccc(C)cc2)cc1`, “inactive”.
For `Cc1c(Cl)cccc1NC(=O)c1oc2ccc(S(=O)(=O)N3CCC4(CC3)OCCO4)cc2c1C` the value was “inactive”; for `Cc1cccc(-n2c(=O)c3c(c4cc(C)ccc4n3C)n(CC(=O)NCCC3=CCCCC3)c2=O)c1`, “inactive”; for `O=S(=O)(NCC(c1ccco1)S(=O)(=O)c1cccs1)c1ccc(Cl)cc1` (stereo not given), “inactive”.
For `COc1cccc(-n2c(SCC(=O)c3ccc(Cl)cc3)nc3c([nH]c4ccccc43)c2=O)c1` the value was 10.2 µM (active); for `COc1ccc(NC(=O)Cn2c(=O)n(CCC(=O)NCc3ccccc3OC)c(=O)c3ccccc32)cc1Cl`, 16.2 µM (active); for `Cc1ccc(S(=O)(=O)c2nnn3c2nc(NC2CCCCCC2)c2sccc23)cc1C`, “inactive”.
As for `Cc1ccc(CN2C(=O)C(O)(c3c(C)[nH]c4ccccc34)c3ccccc32)cc1` (stereo not given), the Potency entry was “inactive”.
Turning to `CCOC(=O)c1c(NC(=O)c2nc(S(C)(=O)=O)ncc2Cl)sc(C(C)=O)c1C`, the Potency is 4.57 µM (active).
Turning to `CCS(=O)(=O)c1ncc(Cl)c(C(=O)Nc2c(C(=O)c3ccc(C)cc3)oc3ccccc23)n1`, the Potency entry is “inactive”.
As for `CCC(Sc1nc2ccccc2c2nc(-c3ccccc3)nn12)C(=O)Nc1cccc(OC)c1` (stereo not given), the Potency result is “inactive”.
With `CCN(CC)c1ccc(NC(=O)C2COc3ccc(OC)cc3C2)c(C)c1` (stereo not given), the Potency result was “inactive”.
Turning to `COc1ccc(Br)c2c1-c1nc(NC(=O)c3cccc(C)c3)sc1C2`, the Potency entry is “inactive”.
In the case of `Cc1cc(NC(=O)C2CCCN(S(=O)(=O)c3cccc4nonc34)C2)ccc1Br` (stereo not given), the Potency result was “inactive”.
For `Cc1ccc(C)c(NC(=O)Cn2c(=O)n(Cc3ccc4c(c3)OCO4)c(=O)c3ccc(C(=O)NC4CCCCC4)cc32)c1` the value was “inactive”; for `Cc1ccc(NC(=O)N2CCc3cc(S(=O)(=O)N4CCC(C)CC4)ccc32)cc1F`, “inactive”.
In the case of `CCCn1c(=N)c(C(=O)NC(C)c2ccccc2)cc2c(=O)n3ccccc3nc21` (stereo not given), the Potency entry is “inactive”.
Regarding `CCC(=O)C1=C(c2cccc([N+](=O)[O-])c2)N(C(=O)CC)n2c(nnc2C2CCCCC2)S1`, the Potency result is “inactive”.
For `CCOCCCNC(=O)c1ccc(-n2c(-c3ccccc3)cc3c2CCC(C)C3)cc1` (stereo not given) the value was “inactive”; for `O=C(Cn1c(-c2cccs2)cc2ccccc21)NCCCN1CCN(c2ccc(F)cc2)CC1`, “inactive”; for `Cc1cc(C)c(NC(=O)Cn2c(=O)n(Cc3ccco3)c(=O)c3ccc(C(=O)NC4CCCC4)cc32)c(C)c1`, “inactive”.
Take `CCc1ccc(C(=O)c2cn(CC(=O)Nc3ccc4c(c3)OCO4)c3ccc(CC)cc3c2=O)cc1`: the Potency was 14.5 µM (active).
In the case of `COCCCNC(=O)c1ccc(-n2c(-c3ccccc3)cc3c2CCC(C)C3)cc1` (stereo not given), the Potency entry was “inactive”.
With `O=C(CCS(=O)(=O)c1nc(-c2cccs2)cc(C(F)(F)F)n1)Nc1ccc(OC(F)(F)F)cc1` the entry was “inactive”; with `CCC(=O)C1=C(c2cccc([N+](=O)[O-])c2)N(C(=O)CC)n2c(nnc2-c2ccccc2)S1`, “inactive”.
With `Cc1ccc(OCC(=O)Nc2ccc3nc(SCC(=O)N4CCc5ccccc54)sc3c2)cc1` the entry was “inactive”; with `COc1ccc(-c2cc(C(F)(F)F)nc(S(C)(=O)=O)n2)cc1`, 18.2 µM (active).
On to `COc1ccccc1CNC(=O)CSc1nnc(C)c2c(C)n(-c3ccccc3)nc12`, for which the Potency result was “inactive”.
Consider `CCC(C)NC(=O)C1CCN(C(=O)c2cc3sccc3n2Cc2ccc(Cl)cc2)CC1` (stereo not given), for which the Potency was 11.5 µM (active).
For the molecule `COC(=O)c1c(-c2ccc(Cl)cc2)noc1N1CCN(c2cccc(C(F)(F)F)c2)CC1`, the Potency was 10.2 µM (active).
With `COc1ccc(NC(=O)CCS(=O)(=O)c2nc(-c3cccs3)cc(C(F)(F)F)n2)cc1` the entry was “inactive”; with `Cc1cccc(CS(=O)(=O)c2ncc(Cl)c(C(=O)Nc3nc4ccc(F)cc4s3)n2)c1`, 14.5 µM (active); with `COc1ccc(Br)cc1CC1C(=O)Nc2ccccc21` (stereo not given), “inactive”.
Regarding `CCCN1CCN(CCCNC(=O)Cn2c(-c3cccs3)cc3ccccc32)CC1`, the Potency result was “inactive”.
With `Clc1cccc(-c2noc3ncnc(NC4CCCCC4)c23)c1` the entry was “inactive”; with `COc1ccccc1NC(=O)Cn1c(=O)n(-c2cccc(Cl)c2)c(=O)c2sc3ccccc3c21`, 12.9 µM (active); with `CCN(CC)CCNC(=O)c1cc(-c2ccc(Br)s2)nc2ccccc12`, 10.2 µM (active).
